# From PubChem
# SMN2 splice enh: enhancers of SMN2 splice variant expression | HEK293 SMN2-luciferase splicing reporter, luminescence, 30-36 h | Potency, µM (top dose mostly 46.1 µM), hits mostly activators | 210,000 tested, 2.8% active; also: nearly all actives have a fitted effect of over 55% in size
#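 HEK293 cells carry an SMN2 […]–luciferase reporter in which exon 7 inclusion puts luciferase in frame. Cells were plated 10-12 h before compound addition, then incubated 30-36 h at 37C. ONE-Glo luminescence was read; sodium butyrate at 4.5 mM final served as control.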
# Rab9 prom act: Rab9 promoter activation; 320,000 tested, 2.8% active; AID 485297; Huh7 Rab9 promoter-luciferase reporter, luminescence, 24 h; Potency, µM (titrated, usually from 9.22 µM), actives largely listed as activators; also: nearly all actives have a fitted effect of over 60% in size
#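 Luminescence read-out: Huh7 cells stably expressing Rab9-luciferase, treated 24 h with compound at 37 °C, then lysed with luciferase reagent for 10 min at ambient before reading.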
# FLuc counter: inhibits or activates purified firefly luciferase, miR-21 counter-screen; P08659; Potency, µM (top dose mostly 57.5 µM), hits mostly inhibitors; 360,000 tested, 6.9% active; purified FLuc, Km substrates, luminescence inhibition; AID 588342; also: nearly all actives have a fitted effect of over 55% in size
# Target sequence (P08659 whole entry, looked up): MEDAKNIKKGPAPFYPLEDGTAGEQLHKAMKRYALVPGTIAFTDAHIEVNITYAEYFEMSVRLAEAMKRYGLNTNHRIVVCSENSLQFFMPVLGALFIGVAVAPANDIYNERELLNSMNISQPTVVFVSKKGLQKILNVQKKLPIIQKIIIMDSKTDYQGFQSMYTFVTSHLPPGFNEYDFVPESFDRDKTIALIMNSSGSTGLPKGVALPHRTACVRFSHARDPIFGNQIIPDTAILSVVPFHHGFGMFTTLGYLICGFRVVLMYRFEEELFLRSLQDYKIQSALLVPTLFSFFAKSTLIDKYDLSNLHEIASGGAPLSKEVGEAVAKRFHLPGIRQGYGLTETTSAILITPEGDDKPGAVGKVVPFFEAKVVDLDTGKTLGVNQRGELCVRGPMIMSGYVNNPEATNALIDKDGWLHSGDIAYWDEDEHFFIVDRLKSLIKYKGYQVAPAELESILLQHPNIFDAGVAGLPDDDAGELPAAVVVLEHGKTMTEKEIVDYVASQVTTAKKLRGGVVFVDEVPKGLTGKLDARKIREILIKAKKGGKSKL
#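 Purified P. pyralis luciferase, 10 nM final, with Km-level 10 uM D-luciferin and 10 uM ATP in 50 mM Tris acetate pH 7.5, 10 mM Mg acetate, 0.01% Tween-20, 0.05% BSA; 6-point qHTS titration about 60 µM downward; luminescence read.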
# NPC1 promoter act: activates the NPC1 promoter. Huh7 NPC1 promoter luciferase reporter, 24 h. Potency, µM (highest dose often 9.22 µM), actives largely listed as activators. 320,000 tested, 2.4% active. AID 485313; also: nearly all actives have a fitted effect of over 60% in size
#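 Huh7 cells stably carrying NPC1 promoter–luciferase, plated in Opti-MEM with 10% FBS for 2 h, were exposed to compound in DMSO for 24 h at 37 °C; luciferase reagent was added for 10 min and luminescence read.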
# ELG1 genotoxic: inducers of genotoxicity in HEK293T ELG1-luciferase cells; HEK293T ELG1-luciferase reporter, luminescence, 16 h; Potency, µM (titrated, usually from 46 µM), actives largely listed as activators; AID 504466; 330,000 tested, 1.3% active; also: nearly all actives have a fitted effect of over 60% in size
#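 16 hr compound incubation (37 °C, 5% CO2) of HEK293T cells carrying luciferase-tagged ELG1; luciferase then measured by ONE-Glo luminescence after 30 min at RT.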
# Hits are given with their value; - = inactive; ? = inconclusive; . = no result shown; [ ] = another dose, or the depositor's remark. Most compounds without a hit are left out; they make up all but 7.5% or so of the library. Calls follow the shape of the dose curve; as a rule, active = well fitted curve in the direction sought with a large enough effect; inconclusive = small, poorly fitted or top-dose-only effect, or another doubt; inactive = no such curve, though single readings can be large; an effect the other way counts as inactive or inconclusive.
SMILES,SMN2 splice enh,Rab9 prom act,FLuc counter,NPC1 promoter act,ELG1 genotoxic
CCN(C(=O)Cc1ccc(NC2=NC3CS(=O)(=O)CC3S2)cc1)c1ccccc1 (stereo not given),.,-,-,-,-
O=c1c2c3c(sc2nc2n1CCCCC2)C(O)CCC3 (stereo not given),.,2.82µM,?,?,?
O=C(Nc1ccc2nc(-c3ccc4nc[nH]c4c3)[nH]c2c1)c1cccs1,-,-,21.3µM,-,-
COc1ccc(/C=C/c2ccccc2)cc1[C@H]1[C@@H]2C=CCC[C@@]2(C)C(=O)N1Cc1ccccc1,.,-,13µM,-,-
CCN(CC)S(=O)(=O)c1ccc(OC)c(NS(=O)(=O)c2ccc(F)cc2)c1,-,-,-,-,-
CCOc1ccc(/C=N/NC(=O)c2cc(-c3ccco3)nc3ccccc23)cc1,?,-,?,-,-
CCc1ccc2c(c1)C(c1ccc(N3CCOCC3)cc1)=NNC(c1ccncc1)=N2,-,-,-,-,-
Cc1ccc(NC(=O)/C=C/c2ccc3c(c2)OCO3)nc1,2.8µM,2.5µM,2.1µM,2.5µM,?
CCc1c(C)nc2ncnn2c1Nc1ccc(C(C)=O)cc1,-,-,26.9µM,-,18.4µM
Cc1ccc(C(=O)NCCn2cc(SCC(=O)Nc3cc(C)on3)c3ccccc32)cc1,-,?,5.4µM,-,?
Cc1cccc(-c2ncc(S(=O)(=O)C(C)(C)C)c(N)n2)c1,.,3.2µM,?,4µM,-
C=CCn1c(C)cc(C(=O)CSc2nc(N)cc(N)n2)c1C,-,-,21µM,-,-
COc1ccccc1N(CCC#N)C(=O)CSc1nc(-c2ccccc2)cn1N,-,-,-,-,-
COC(=O)c1ccc(-c2ccc(/C=N/NC(=O)CC3(C)OCCCO3)o2)cc1,11µM,?,?,?,-
COc1cccc(N(C(=O)CS(=O)CC(=O)Nc2ccc(F)cc2)C(C(=O)NC2CCCCC2)c2cccs2)c1 (stereo not given),-,-,-,-,?
CCCC(=O)Nc1nn(C)c2nc3cc(C)ccc3cc12,.,-,-,-,-
C=C(C)CNC(=S)Nc1nc2c(cc1C(=O)OCC)CCCC2,4.47µM,?,13.5µM,?,?
COc1ccc(C(=O)Nc2ccc(N3CCOCC3)c(C(F)(F)F)c2)cc1OC,-,.,?,.,.
CC(OC(=O)/C=C/c1ccc2ccccc2n1)C(=O)NCc1ccccc1 (stereo not given),.,-,9.5µM,-,-
Cc1ccsc1/C=N/NC(=O)c1cccs1,.,?,11µM,?,?
NC(=O)Cn1nnc(-c2ccc(NC(=O)c3ccc(F)cc3)cc2)n1,14µM,?,?,?,?
COc1ccc(NC(=S)Nc2ccc(OC)cc2OC)c(OC)c1,-,-,-,-,-
CN1CCN(c2ccc(NC(=O)c3ccco3)cc2Cl)CC1,.,0.63µM,4.8µM,0.4µM,8.2µM
CCCOc1ccccc1C(=O)Nc1ccc(-c2nc3ccc(C)cc3s2)cc1,13µM,.,4.8µM,.,.
Cc1ccc(/C=C(\C#N)C(=O)NCc2ccco2)o1,-,-,-,-,?
SMILES,SMN2 splice enh,Rab9 prom act,FLuc counter,NPC1 promoter act,ELG1 genotoxic
CCOC(=O)c1ccc(NC(=O)c2c(C)oc3nc(C)nc(N4CCCC4)c23)cc1,.,.,-,.,.
CCOC(=O)Cn1cc(C#N)c2ccccc21,.,-,-,-,-
Cc1ccc(C(=O)N2CCc3cc(CNC(=O)c4ccccc4F)ccc32)cc1,.,.,19µM,.,.
CCCCOC(=O)c1ccc(-n2nnc3c(sc4nc(C)cc(C)c43)c2=O)cc1,-,.,-,.,.
O=C(CC1S/C(=N/N=C/c2cccnc2)NC1=O)Nc1ccccc1 (stereo not given),-,-,?,-,-
O=C(CCCN1C(=O)CCC1=O)Nc1ccc2c(c1)OCO2,-,-,-[2.3 µM],-,-
CC(=O)Nc1cccc(C)c1,-,-,-,-,-
O=C(CSCc1ccc(Cl)cc1)Nc1cccc(C(=O)O)c1,.,-,?,-,-
O=C(/C=C/c1ccc(Cl)cc1Cl)Nc1ccncc1,-,-,3.38µM,-,?
CS(=O)(=O)c1ccc(C(=O)Nc2cc(S(C)(=O)=O)ccc2Cl)cc1,.,-,-,-,-
CCc1ccc(-c2cc(C(=O)N3N=C(C(F)F)CC3(O)C(F)F)c3ccccc3n2)cc1 (stereo not given),-,-,5.36µM,-,-
COc1ccc(OC)c(C(=O)c2c(C)oc3cc([N+](=O)[O-])c(O)c([N+](=O)[O-])c23)c1,.,-,21µM,-,-
CC(C)Cc1cc(C(=O)Nc2c(F)cc(F)cc2Br)no1,-,-,?,-,?
O=C(Nc1nc2c(s1)CN(Cc1ccccc1)CC2)C1CCC1,?,4.5µM,24µM,?,?
COc1ccccc1/C=C/C(=O)Nc1ccc(N2CCOCC2)cc1,-,-,-,-,-
COc1ccc(NS(=O)(=O)c2cccc(C(=O)O)c2)cc1S(=O)(=O)N1CCCCC1,.,.,.,.,-
CCC1CCc2sc(C(=O)NNC(=O)c3ccncc3)cc2C1 (stereo not given),.,-,17µM,-,-
CCOC(=O)c1c(-c2ccccc2)cn2c(C)cc(C)nc12,11µM,2.8µM,3.4µM,3.2µM,16µM
Cc1ccc(N(CC(=O)N2CCCCCC2)S(=O)(=O)c2ccccc2)cc1,.,-,-,-,-
CSC(=S)N/N=C(\C)c1ccccc1,-,-,21µM,-,?
Oc1ccc(Cl)cc1C=Nc1cnc2ccccc2c1,-[9.22 µM],.,.,.,.
COc1cccc(-c2ccc(-c3noc(-c4ccccc4F)n3)c(OC)n2)c1,-,-,?,-,?
Cc1scc(C(=O)N/N=C/c2ccc(Cl)s2)c1C,17.8µM,2.24µM,3.01µM,3.55µM,?
C/C(=N\OCc1ccccc1)c1c(O)cc(C(C)C)n(-c2ccccc2)c1=O,-,-,-,-,-
COc1ccc(-c2oc(=O)c3cc(OC)c(OC)cc3c2-c2cc(F)cc(OC)c2)cc1,.,-,-,-,-
SMILES,SMN2 splice enh,Rab9 prom act,FLuc counter,NPC1 promoter act,ELG1 genotoxic
CC1=NN(c2ccccc2)C(=O)C1N=Nc1ccc(N)cc1 (stereo not given),-,-,?,-,-
CC(C)c1ccc(OCC(=O)Nc2ccc(S(=O)(=O)Nc3ccccn3)cc2)cc1,.,-,?,-,-
Cc1ccc(C(=O)Nc2nccs2)cc1S(=O)(=O)N1CCCCC1,-,-,16.9µM,-,-
Cn1ncc2c(Nc3ccc4ccccc4c3)ncnc21,.,3.2µM,11µM,?,?
COc1ccc(CCNC(=O)Cc2c(C)c3ccc(O)c(C)c3oc2=O)cc1OC,-,.,-,.,.
COc1cc(C(=O)Nc2cc3c4c(c2)CC(=O)N4CCC3)cc(OC)c1OC,.,-,-,-,-
Cc1ccc(N2C(=O)C3C4CC(=O)C(c5ccccc54)C3C2=O)cc1 (stereo not given),-,-,-,-,-
Cc1nc(CCNS(=O)(=O)c2cccs2)cs1,-,-,-,-,-
C=CCN1CCN(C(=O)c2oc3ccccc3c2C)CC1,.,-,-,-,-
COC(=O)c1ccc(N2OC3(C)C=CC2CC3)cc1 (stereo not given),?,?,21µM,-,?
COc1ccc(C(=O)Nn2c(SCC(=O)c3ccccc3)nc3ccccc3c2=O)cc1,-,0.56µM,6.7µM,1.4µM,?
CN(C)c1ccc(-c2nnc(-c3cccs3)o2)cc1,2.2µM,0.32µM,0.76µM,0.5µM,?
